According to PubChem BioAssay (NCI):
About 83,000 compounds went through this panel and 20% of them were active in at least one assay; those are over-represented in the sample as a whole.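 Treatment: one concentration, 48 hours, 96-well format. Scoring: percent growth, with anything below 10 considered active.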 Unmarked numbers belong to inactive results. Activity calls are given as the source filed them.

system: UACC-62 melanoma; experiment: NCI-60 one-dose screen, 48 h (100 = growth as untreated, 0 = no growth, -100 = all killed); conditions: 10 µM unless noted

SMILES	growth
O=C(/C=C/c1ccc(C(F)(F)F)cc1)c1ccc(Nc2nc(NCCO)nc(Nc3ccc(Cl)cc3)n2)cc1	62.4%
OC(c1ccccc1)c1nnc(SCc2ccccc2)n1Cc1ccccc1 (stereo not given)	69.1%
CCOC(=O)c1cnc2ccc(Cl)cc2c1NCCCN(C)C	-15.6% (active)
CC(=O)c1ccc(Cc2ccc(C(C)=O)s2)s1	96.4%
CCCCC1CCc2cccc3c(SCC(=O)N(C)c4ccc(Cl)cc4)cc[n+]1c23 (stereo not given)	96.3%
CCN1C(=O)N(CC)C2C1NN=c1s/c(=C3\C(=O)N(C(C)C)c4ccccc43)c(=O)n12 (stereo not given)	16.9%
Cc1ccc2cccc(Oc3ccc(Nc4ncnc5onc(-c6ccccc6)c45)cc3)c2n1	63.8%
O=C(NC1C(O)OC(CO)C(O)C1O)NS(=O)(=O)c1ccc(Cl)cc1 (stereo not given)	94.8%
O=C(Cc1ccccc1)NC(c1ccc(Cl)cc1)c1c(O)ccc2ccccc12 (stereo not given)	5.84% (active)
CC(=O)c1ccc2oc(=O)n(Cc3ccc(C#N)cc3)c(=O)c2c1	97.9%
O=C(O)CCC(=O)c1ccc(C2CCCCCC2)cc1	106%
COc1ccc(Cn2c(Br)c3c(c2-c2cc(OC)c(OC)c(OC)c2)CCc2sc(NC(=O)c4ccc(OC)cc4)nc2-3)cc1	94.9%
O=c1c2cc(F)ccc2sc2c(Nc3ccncc3)nc3ccccc3c12	66.7%
N#Cc1c(N)nc2c(c1N)C(c1ccc(F)cc1)c1ccc(N)cc1O2 (stereo not given)	111%
CC(=S)NC(=O)C(=O)/C=C1/NC(=O)C(=O)S1	99.9%
